D3 antag: qHTS of D3 Dopamine Receptor Antagonist: qHTS; hit rate 2.5% among 360,000; D(3) dopamine receptor (Homo sapiens), P35462; AID 652054, 2013; max response, negative = inhibition, %; D3R cells, DiscoveRx beta-arrestin luminescence, antagonist mode; stronger effect = lower value; in the data active = max response below about -50%; inconclusive = no clear call, values can overlap the other calls; also: % is scaled to controls: 0 for no effect and ±100 for the full control effect
Target sequence (P35462 whole entry, looked up): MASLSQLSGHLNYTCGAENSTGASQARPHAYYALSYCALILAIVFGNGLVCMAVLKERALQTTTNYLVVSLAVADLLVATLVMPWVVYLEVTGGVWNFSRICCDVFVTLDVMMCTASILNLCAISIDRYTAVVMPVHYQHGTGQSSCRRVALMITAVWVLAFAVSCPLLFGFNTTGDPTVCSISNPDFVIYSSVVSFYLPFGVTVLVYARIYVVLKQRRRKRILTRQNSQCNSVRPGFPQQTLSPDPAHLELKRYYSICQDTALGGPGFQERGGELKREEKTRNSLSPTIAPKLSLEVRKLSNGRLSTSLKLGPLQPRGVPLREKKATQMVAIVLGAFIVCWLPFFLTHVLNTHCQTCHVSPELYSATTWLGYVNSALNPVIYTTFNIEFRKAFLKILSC
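Cells plated overnight at 1500 cells/well, then exposed to library compounds with dopamine controls for 90 minutes at 37 degrees C. DiscoveRx reagent added for 30–60 minutes at room temperature; luminescence read, quantitative HTS format.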
DT40 TDP1 CPT: qHTS for Inhibitors of human tyrosyl-DNA phosphodiesterase 1 (TDP1): qHTS in cells in presence of CPT | chicken DT40 Tdp1-/-;hTDP1 cells + 20 nM CPT, ATP luminescence, 48 h | Potency, µM (top dose mostly 46.2 µM), inactives show at the top dose activity change, negative = growth inhibition, most hits filed as inhibitors | hit rate 12% among 420,000 | AID 686979, 2013; also: potency is read from the fitted curve at half-maximal effect; % is scaled to controls: 0 for no effect and ±100 for the full control effect; nearly all actives have a fitted effect of over 55% in size
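Chicken DT40 Tdp1-/- cells stably complemented with human TDP1 were seeded at 400 cells/well in medium containing 20 nM camptothecin, exposed to pin-transferred compounds, and grown at 37 °C for at least 48 hr. Viability was read as ATP luminescence.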
ClpP mod: qHTS Assay for Activators of ClpP; ATP-dependent Clp protease proteolytic subunit (Bacillus subtilis (strain 168)), P80244; purified B. subtilis ClpP, FRET peptide cleavage, 20 min; Potency, µM (doses to about 57.5 µM), without a hit: at the highest dose activity change, negative = active; hit rate 1.9% among 340,000; AID 651965, 2013; active = well fitted falling curve with a large enough effect; inconclusive = small, poorly fitted or top-dose-only effect; inactive = no such curve, though single readings can be large or run the other way; also: potency is read from the fitted curve at half-maximal effect; the source files actives as falling curves though it sought activators and does not explain the sign; nearly all actives have a fitted effect of over 65% in size
Target sequence (P80244 whole entry, looked up): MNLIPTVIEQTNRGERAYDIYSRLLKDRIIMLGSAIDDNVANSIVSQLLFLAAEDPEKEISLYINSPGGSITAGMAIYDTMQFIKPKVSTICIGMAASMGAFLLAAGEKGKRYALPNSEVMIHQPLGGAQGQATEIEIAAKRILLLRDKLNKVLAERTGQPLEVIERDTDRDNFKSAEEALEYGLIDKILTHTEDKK
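FRET quenching reversal measured ClpP activation: 10 microg/mL B. subtilis ClpP at pH 8 with the FRET-FV decapeptide, read at 430 nm after 320 nm excitation. The 20-min minus 0-min signal was scaled between DMSO/no-enzyme wells and ADEP (5.8 microM final).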
DRD3 agonist: qHTS of D3 Dopamine Receptor Agonist: qHTS; D(3) dopamine receptor (Homo sapiens), P35462; max activation, %; hit rate 0.58% among 410,000; D3R DiscoveRx beta-arrestin cells, luminescence, 90 min; AID 652048, 2013; in the data active = max activation above about 30%; also: 0% is about no effect
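Agonist mode: compounds and dopamine controls were applied to plated cells for 90 min at 37 degrees C after an overnight attachment at 1500 cells/well. Luminescent read-out followed 30 - 60 minutes at room temperature with DiscoveRx detection reagent.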
DT40 TDP1 no CPT: qHTS for Inhibitors of human tyrosyl-DNA phosphodiesterase 1 (TDP1): qHTS in cells in absence of CPT | DT40 Tdp1-/- hTDP1 cells, no CPT, ATP luminescence, 48 h | Potency, µM (doses to about 46.2 µM), without a hit: at the highest dose activity change, negative = growth inhibition, most hits filed as inhibitors | hit rate 15% among 420,000 | AID 686978, 2013; also: potency is read from the fitted curve at half-maximal effect; % is scaled to controls: 0 for no effect and ±100 for the full control effect; nearly all actives have a fitted effect of over 55% in size
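Chicken DT40 Tdp1-/- cells complemented with human TDP1, screened without camptothecin (DMSO vehicle only), 400 cells/well. Compounds pin-transferred, cells incubated at 37 °C for at least 48 hr. Growth read as ATP-dependent luminescence (CellTiter-Glo, 30 min at RT).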
IL-1B inflam inh: qHTS for Inhibitors of Inflammasome Signaling: IL-1-beta AlphaLISA Primary Screen; activity change, % at 57.5 µM; THP-1 LPS/ATP IL-1B secretion, AlphaLISA, 16 h; stronger effect = lower value; hit rate 4.7% among 360,000; in the data active = activity change below about -50%; inconclusive = mostly about -30% to -49%; also: % is scaled to controls: 0 for no effect and ±100 for the full control effect
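THP-1 cells pretreated 1 hr with compounds (up to 57.5 uM final), then stimulated with LPS (250 ng/mL final) plus ATP (1.25 mM final); secreted IL-1B measured by AlphaLISA after 16 hr, decreased signal indicating inhibition.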
An asterisk follows results filed as active; i = inactive; ? = inconclusive; . = no result given; [ ] = another dose, or the depositor's remark. In the library only some 21% were active in any assay of this set; here they are far more common. Unless noted, calls follow the shape of the dose curve; as a rule, active = well fitted inhibition curve with a large enough effect; inconclusive = small, poorly fitted or top-dose-only effect; inactive = flat fitted curve, though single readings scatter.

SMILES | D3 antag | DT40 TDP1 CPT | ClpP mod | DRD3 agonist | DT40 TDP1 no CPT | IL-1B inflam inh
Cc1cc(C(=O)N/N=C/c2ccc3ccccc3c2)n[nH]1 | 0 | ? | -22% | -9 | ? | -10
CN(C(=O)c1cc2c(=O)n3ccccc3nc2n1C)c1ccccc1 | . | 12µM* | ? | 8 | ? | .
CC(C)[C@@H](C(=O)NC1CCN(Cc2ccccc2)CC1)N1C(=O)N2CCc3c([nH]c4ccccc34)[C@@]2(C)C1=O | ? | 18µM* | -5% | -56 | 13µM* | ?
CC(C)OCCCNC(=O)Cn1c(-c2cccs2)cc2cc(F)ccc21 | . | ? | 4% | 9 | ? | .
O=C(NC1CC1)C1=C[C@H](c2csc3ccccc23)C[C@H](OCCCCO)O1 | 7 | -18% | -3% | 1 | -23% | -7
OC(CNc1ccnc2cc(Cl)ccc12)CNC1CCCCC1 (centres undefined) | ? | 18µM* | 28µM* | -13 | 16µM* | -114*
CC1CCN(CCCNC(=O)c2ccc3c(=O)n(Cc4ccc(Cl)cc4)c(=S)[nH]c3c2)CC1 | -9 | ? | -1% | -11 | ? | .
Cc1cn([C@H]2C[C@H](O)[C@@H](CNC/C=C/c3ccccc3[N+](=O)[O-])O2)c(=O)[nH]c1=O | -23 | -7% | -5% | 74* | ? | -12
COc1ccccc1N1CCN(CC(O)COc2ccc3c(C)cc(=O)oc3c2)CC1 (centres undefined) | -77* | -27% | 16µM* | -22 | -16% | 4
Cc1noc(C)c1CCC(=O)Nc1cc(C(=O)O)ccc1Cl | 7 | -15% | 1% | -7 | -11% | 7
O=C1CCC(c2ccccc2)(C2CCN(Cc3ccccc3)CC2)C(=O)N1 (centres undefined) | -17 | -13% | 0% | -38 | -12% | -7
CC(=O)Nc1ccccc1NC(=O)C/C(C)=N/NC(=O)c1cccnc1 | -5 | -5% | . | -6 | -13% | 24
CC(C)C[C@H]1CN=C(Nc2ccccc2)N1CCCC1CCCC1 | -51* | 15µM* | -3% | -20 | 5.2µM* | -63*
O=C(CN1C(=O)NC2(CCCCC2)C1=O)Nc1cccc(Cl)c1Cl | -4 | -23% | 1% | 1 | ? | 5
CC(C)(C)c1ccc(-n2ncc3c2CCCC3NC(=O)CN2CCCC2=O)cc1 (centres undefined) | 34 | 18µM* | 2% | 12 | 16µM* | i
CCN(CC)C(=O)c1sc2c(c1C)c(=O)n(Cc1ccccc1)c(=O)n2Cc1ccc(Cl)cc1 | . | ? | 2% | -9 | 4.6µM* | .
Cc1ccc(C)c(OCC(=O)N(Cc2nnc(-c3ccccc3Cl)o2)C2CC2)c1 | 28 | ? | 3% | 4 | ? | -5
CCCC(=O)Nc1ccc2nc(SCC(=O)Nc3ccc(N4CCOCC4)c(Cl)c3)sc2c1 | -23 | -82% | -4% | -10 | 16µM* | -50*
COc1ccccc1NC(=O)c1sc2nc(Cc3ccccc3)cc(C(F)(F)F)c2c1N | 27 | -24% | -1% | -4 | -16% | -18
CC12c3ccccc3C(c3ccccc31)C1C(=O)N(c3cccnc3)C(=O)C12 (centres undefined) | 17 | ? | -16% | 5 | 15µM* | 20
CCCN(CC(=O)Nc1ccccc1C)C(=O)CCN1C(=O)c2cccc([N+](=O)[O-])c2C1=O | -13 | 6% | -4% | -8 | -19% | -51*
Cc1ccc(OC(=O)N(C)C[C@@H]2OCc3cn(nn3)CCCC(=O)N([C@@H](C)CO)C[C@H]2C)cc1 | -23 | -13% | -1% | -2 | ? | -22
O=[N+]([O-])c1ccc(N2CCCCC2)nc1N1CCCCC1 | -16 | ? | . | 4 | 21µM* | -2
COc1ccc(CCN2C(=O)N(c3ccc(F)cc3)C(=O)C2CC(=O)Nc2ccccc2)cc1OC (centres undefined) | . | ? | 1% | 3 | -24% | .
O=C(O)c1ccc(/C=N/NC(=O)c2cc(-c3ccc4c5c(cccc35)CC4)n[nH]2)cc1 | 19 | ? | . | 1 | ? | -20
SMILES | D3 antag | DT40 TDP1 CPT | ClpP mod | DRD3 agonist | DT40 TDP1 no CPT | IL-1B inflam inh
Cc1cccc(-c2ccc(NC(=O)C3CCN(CC4CC4)CC3)cc2)c1 | -22 | ? | . | -9 | 18µM* | ?
O=C(Nc1cccc(-c2cnc3ccccc3n2)c1)c1ccncc1 | 35 | ? | . | 2 | 5.8µM* | 69
NS(=O)(=O)c1ccc(CNC(=O)c2cc(=O)c3cc(Cl)ccc3o2)cc1 | -3 | 4% | 1% | -1 | 10% | 0
CC1Sc2ccc(S(=O)(=O)N3CCC(C(=O)N(C)Cc4ccco4)CC3)cc2NC1=O (centres undefined) | 17 | 15µM* | 1% | -4 | ? | -12
Cn1c(CSc2ccccc2)c(C#N)c2ccccc21 | ? | -3% | 0% | -12 | -27% | -15
C=CCNC(=O)CSc1nnc(-c2cccc(S(=O)(=O)N3CCOCC3)c2)o1 | 17 | 6% | -2% | 0 | -2% | -11
CC(=O)C(Sc1nc(-c2ccccc2Cl)nc2c1c(=O)n(C)c(=O)n2C)C(=O)N(C)C (centres undefined) | . | ? | 1% | 3 | ? | .
CC(=O)c1cccc(NC(=O)C2C(c3ccccc3)C2(Cl)Cl)c1 (centres undefined) | -13 | -23% | . | -18 | -22% | -23
Cc1ccc(S(=O)(=O)NCCC(=O)NCC(c2cccs2)N2CCOCC2)cc1 (centres undefined) | -21 | ? | -2% | -9 | -6% | -6
O=c1[nH]c(CN2CCCCC2)nc2c1C1(CCCCC1)Cc1ccccc1-2 | -4 | 13µM* | 1% | 10 | 13µM* | 14
Cc1ncsc1CCOC(=O)c1ccc(N2CCOCC2)c([N+](=O)[O-])c1 | -2 | -7% | 1% | 1 | 17% | 23
COc1ccc(/C=C/C(=O)c2ccccn2)cc1 | 14 | 21µM* | . | 12 | ? | ?
Cc1cc(C)c2c(c1)C(=O)/C(=C/c1ccc(C(=O)O)cc1)CC2 | -4 | -16% | . | 23 | -15% | -13

From PubChem
